Assay outcomes as filed in PubChem BioAssay.
BAZ2B block: inhibitors of human BAZ2B bromodomain. AlphaScreen BAZ2B-H3K14Ac peptide displacement. AID 504333. Potency, µM (top dose mostly 114 µM), inactives show at the highest dose activity change, negative = inhibition, usual class: inhibitors. actives 4.4% (n = 360,000). Q9UIF8; note: % is set by controls: 0 for no effect and ±100 for the full control effect; nearly all actives have a fitted effect of over 60% in size
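Protein-peptide AlphaScreen: BAZ2B 50 nM, b-H3K14Ac 50 nM, 1x PBS pH 7.4 + 0.01% Tween-20. Preincubation 30 min RT; cpd 30 min RT (top 110 uM); beads 20 min RT, light-protected.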
Sfp inh: Sfp phosphopantetheinyl transferase inhibition. Biochemical Sfp PPTase activity, qHTS. Potency, µM, for inactives: largest response in the series, negative = inhibition, usual class: inhibitors. actives 3.5% (n = 310,000). AID 1490;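 note: the enzyme is Sfp with the accession as filed and its product quenches rhodamine fluorescence; 0% = enzyme reaction without inhibitor and -100% = no enzyme wells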
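Step 1, compound plus 15 nM Sfp-PPTase, 15 min, room temperature. Step 2, add rhodamine-CoA (5 uM) and BHQ-2-YbbR (12.5 uM). Step 3, read 525/598 nm fluorescence at 0 and 30 min.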
G9a inh: blocks human histone lysine methyltransferase G9a; actives 8.8% (n = 350,000); G9a H3K9 monomethylation, AlphaScreen, 2 h; AID 504332; Q96KQ7; Potency, µM (titrated, usually from 102 µM), without a hit: at the top dose activity, negative = inhibition, hits mostly inhibitors; note: % is set by controls: 0 for no effect and ±100 for the full control effect; nearly all actives have a fitted effect of over 75% in size
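Compounds were preincubated with 20 nM G9a for 15 min, after which biotinylated H3K9 peptide (500 nM) and SAM (20 uM) started a 2 h room-temperature reaction. Monomethylated product was quantified by antibody-based AlphaScreen chemiluminescence.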
JMJD2A Tudor inh: inhibitors of human JMJD2A Tudor domain; O75164; AlphaScreen JMJD2A-Tudor / H3K4me3 peptide binding; Potency, µM (titrated, usually from 114 µM), without a hit: at the highest dose activity change, negative = inhibition, most hits filed as inhibitors; actives 4.4% (n = 390,000); AID 504339; note: % is set by controls: 0 for no effect and ±100 for the full control effect; nearly all actives have a fitted effect of over 50% in size
Target sequence (O75164 whole entry, looked up, the tested form may be a part): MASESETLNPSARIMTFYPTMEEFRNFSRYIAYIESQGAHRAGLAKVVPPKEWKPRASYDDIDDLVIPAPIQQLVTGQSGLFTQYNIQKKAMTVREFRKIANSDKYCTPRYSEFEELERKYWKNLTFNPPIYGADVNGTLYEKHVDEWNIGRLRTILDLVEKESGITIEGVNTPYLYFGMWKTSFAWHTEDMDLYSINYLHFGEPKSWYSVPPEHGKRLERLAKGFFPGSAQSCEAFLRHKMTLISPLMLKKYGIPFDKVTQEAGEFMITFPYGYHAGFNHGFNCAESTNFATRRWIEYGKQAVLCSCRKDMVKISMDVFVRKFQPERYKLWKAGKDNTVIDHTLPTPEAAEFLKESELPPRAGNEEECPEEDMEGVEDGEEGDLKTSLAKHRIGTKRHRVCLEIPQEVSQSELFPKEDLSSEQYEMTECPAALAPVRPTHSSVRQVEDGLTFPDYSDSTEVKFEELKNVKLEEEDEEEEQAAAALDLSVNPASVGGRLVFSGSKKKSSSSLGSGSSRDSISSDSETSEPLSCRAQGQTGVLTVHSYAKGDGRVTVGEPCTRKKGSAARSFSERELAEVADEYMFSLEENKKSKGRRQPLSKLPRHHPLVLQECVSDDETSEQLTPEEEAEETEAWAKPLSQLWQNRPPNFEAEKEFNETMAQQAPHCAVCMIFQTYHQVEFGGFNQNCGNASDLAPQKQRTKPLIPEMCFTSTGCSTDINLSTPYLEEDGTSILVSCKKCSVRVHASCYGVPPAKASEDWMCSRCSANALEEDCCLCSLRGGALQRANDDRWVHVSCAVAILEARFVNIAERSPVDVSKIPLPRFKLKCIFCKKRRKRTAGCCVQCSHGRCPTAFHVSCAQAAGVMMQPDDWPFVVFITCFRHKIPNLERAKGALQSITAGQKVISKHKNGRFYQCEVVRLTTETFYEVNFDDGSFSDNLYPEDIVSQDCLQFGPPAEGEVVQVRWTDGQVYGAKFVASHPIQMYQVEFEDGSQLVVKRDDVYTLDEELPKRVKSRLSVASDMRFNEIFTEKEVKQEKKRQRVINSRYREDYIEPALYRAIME
HP1b chromo inh: inhibitors of HP1-beta chromodomain binding to methylated histone tails; P83916; Potency, µM (doses to about 114 µM), for inactives: at the highest dose activity change, negative = inhibition, hits mostly inhibitors; actives 0.56% (n = 390,000); AlphaScreen HP1-beta / biotin-H3K9me3 peptide binding; note: nearly all actives have a fitted effect of over 70% in size
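HP1-beta protein (50 nM final) preincubated 30 min at room temperature with biotinylated H3(1-18)K9me3 peptide (50 nM) in PBS pH 7.4, 0.01% Tween-20, then compound added for 30 min. AlphaScreen streptavidin donor/nickel chelate acceptor beads (10 ug/mL final), 30 min dark, luminescence read.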
An asterisk follows results filed as active; ? = inconclusive; . = not tested or not shown; ! = not active in a repeat; [ ] = remark or other dose. Only some compounds are listed: those with a hit (about 12% of all), similar ones and a draw of the others. Calls come from the whole dose curve; as a rule, active = well fitted curve in the direction sought with a large enough effect; inconclusive = small, poorly fitted or top-dose-only effect, or another doubt; inactive = no such curve, though single readings can be large; an effect the other way counts as inactive or inconclusive. Potency is the fitted concentration of half-maximal effect.

SMILES	BAZ2B block	Sfp inh	G9a inh	JMJD2A Tudor inh	HP1b chromo inh
CCN(CC)CCNCc1ccc(Br)cc1OCC(=O)NCc1ccccc1	-38.1%	19.7%	50.1µM*	-24.7%	8.1%[57 µM]
COC1CC2CCC(C)[C@](O)(O2)C(=O)C(=O)N2CCCCC2C(=O)OC(C(C)CC2CCC(O)C(OC)C2)CC(=O)C(C)/C=C(/C)C(O)C(OC)C(=O)C(C)CC(C)C=CC=C/C=C\1C (some centres undefined)	.	-5.0%	-3.6%[12.7 µM]	.	.
Cc1ccc(Nc2cc(C)c3ccc(O)cc3n2)cc1C	-29.4%	4.3%	-28.1%	-22.1%	24.9%
Nc1c(S(=O)(=O)O)cc(NC(=O)c2ccccc2)c2c1C(=O)c1ccccc1C2=O	3.55µM*	?	?	2.51µM*	?
CCOc1ccc(NC(=S)NC(=O)c2c(Cl)cnn2CC)c([N+](=O)[O-])c1	?	?	?	?	-15.7%
COc1ccc(NC(C)C(=O)N2CCN(Cc3ccccc3)CC2)cc1 (centres undefined)	-10.8%	20.1%	?	-14.4%	29.8%
Clc1nccc(NCc2ccccc2)n1	.	.	.	-4.5%	30.3%
O=C(Nc1ccc([N+](=O)[O-])cc1Cl)c1cc(Cl)cc(Cl)c1O	.	.	.	44.7µM*	-28.5%
Oc1cccnc1CN1CCCCC1	.	.	.	-11.0%	53.3%
O=C(c1ccc(N2CCOCC2)c([N+](=O)[O-])c1)N1CCN(Cc2ccccc2)CC1	-28.4%	11.9%	-12.1%	-19.4%	38.5%
CC1=NN(c2ccc(C(=O)O)c(N)c2)C(=O)C1	39.8µM*	?	4.47µM*	50.1µM*	70.8µM*
CCCC(=O)N(Cc1cc(=O)[nH]c2ccccc12)c1cccc(C)c1	-5.4%	-14.9%	28.2µM*	?	-9.5%
O=C(c1ccco1)N1CCC(c2nc3c(nnn3Cc3c(Cl)cccc3Cl)c(=O)[nH]2)CC1	-8.5%	-13.6%	?	-6.8%	4.2%
CCOc1cc(CN2CCN(c3ncccn3)CC2)ccc1OC	79.4µM*	-9.1%	.	2.82µM*	?
Cc1ccc(CNC(=O)CSc2c3c(nc4ccc(Cl)cc24)CCCC3)o1	-4.9%	35.5µM*	-24.8%[59 µM]	-6.7%	35.8%
COc1ccc2c(/C=C/c3cc[n+](C)cc3)c[nH]c2c1	-7.7%	4.9%	50.1µM*	-18.1%	-10.0%
CSCc1ccc(C(=O)N2CCC(CCC(=O)N(C)Cc3ccccc3)CC2)o1	2.9%	50.1µM*	26.4%	-14.4%	40.3%
CC1C=CCC2C(=O)N(c3cccc(C(=O)NCCc4ccccc4)c3)C(=O)C12 (centres undefined)	-21.5%	5.7%	?	-20.4%	25.8%
CCCCCCCCCCCCCC[N+](C)(C)Cc1ccccc1	.	39.8µM*	-30.7%[12.7 µM]	.	.
NC(=O)C1CN(S(=O)(=O)c2ccc(Cl)cc2F)c2ccccc2O1 (centres undefined)	-2.1%	10.6%	79.4µM*	-9.8%	7.1%
CCN(CC)NC(=O)Nc1ccccc1	-12.5%	12.3%	2.2%	-12.5%	1.2%
COc1cc2c(OC(C)=O)c3c(c(-c4ccc5c(c4)OCO5)c2cc1OC)C(=O)OC3	-4.9%	-11.4%	-9.5%[59 µM]	89.1µM*!	?
COc1cc(/C=C2\SC(=O)N(c3ccc(O)cc3)C2=O)cc(OC)c1OC	-7.0%	2.3%	11.8%[12.7 µM]	-7.0%	25.4%
CC(=O)c1cccc(NC(=O)CNC(=O)c2cc3ccccc3o2)c1	-7.1%	20.4%	.	-13.8%	26.0%
COc1ccc(N2CCN(C(=O)C(=O)c3c(C)n(C)c4ccccc34)CC2)cc1	?	4.1%	5.01µM*	?	-18.5%
SMILES	BAZ2B block	Sfp inh	G9a inh	JMJD2A Tudor inh	HP1b chromo inh
O=C(CSc1nc2c(cnn2-c2ccccc2)c(=O)[nH]1)N1N=C(c2cccs2)CC1c1ccc(F)cc1 (centres undefined)	-26.1%	5.0%	28.2µM*	-10.9%	6.9%
O=C(O)c1ccccc1-c1ccc(/C=c2\sc3nc4cc(Br)cnc4n3c2=O)o1	39.8µM*	35.5µM*	?	3.16µM*	6.31µM*
CC(C)c1ccc(CCNC(=O)CSC(=S)N2CCCC2)cc1	16.4%	.	15.8µM*	11.6%	38.4%
O=C(O)/C=C/c1cn(Cc2ccccc2)nc1-c1ccccc1	3.2%	10.7%	6.8%[59 µM]	-14.2%	15.4%
Cc1ccc(NC(=O)CC2SC3=NCCN3C2=O)cc1 (centres undefined)	-5.9%	70.8µM*	7.08µM*	-10.0%	36.8%
O=C(O)C1Sc2[nH]c(=O)sc2C2c3cc(Br)ccc3OC(=O)C12 (centres undefined)	?	?	.	-28.4%	?
O=C(CSc1nnc(Cc2ccsc2)o1)c1ccccc1	2.4%	-6.3%	16.7%	-6.4%	16.8%
COc1ccc2c(c1)-c1c(sn(-c3ccc(OC)c(OC)c3)c1=S)C(C)(C)N2	10µM*	-6.4%	10µM*	35.5µM*	-80.8%
COc1ccc(CNC(=O)/C=C/c2ccco2)cc1OC	-11.7%	44.7µM*	44.7µM*	-4.6%	30.1%
Cc1nn(-c2ccccc2)c(N2CCCC2)c1/C=N/NC(=S)Nc1ccc(F)cc1	.	.	.	-20.3%	-8.0%
COC(=O)C(NNc1ccccc1C)(NC(=O)c1ccc(F)cc1)C(F)(F)F (centres undefined)	-5.8%	10.3%	3.16µM*	?	?
Cc1cc(N2CCOCC2)ccc1/C=C1\NC(=O)N(Cc2ccccc2)C1=O	-29.0%	4.3%	50.1µM*	-7.2%	35.6%
Cc1ccc(-c2n[nH]c(=S)n2/N=C/c2ccncc2)cc1	-11.9%	-17.8%	1.58µM*	?	-15.8%
O=C(N/N=C\C=C\c1ccco1)c1cc(-c2ccc3ccccc3c2)n[nH]1	3.2%	1.7%	31.6µM*	-33.7%	6.2%
Cc1nc(SCC(=O)O)c(C#N)c(-c2ccco2)c1C(=O)N(C)C	-2.9%	-2.0%	-1.0%	-15.1%	17.0%
COc1ccc(-c2noc(CCC(=O)N3CCN(c4ccccc4C)CC3)n2)cc1	.	.	.	-2.2%	72.3%
COc1ccc(CN2C(=O)CN=C2Nc2cccc(C)c2C)cc1	?	8.7%	56.2µM*	-23.2%	23.9%
CCN(C(=O)C1CCC(CNS(=O)(=O)c2cccc3nsnc23)CC1)c1cccc(C)c1 (centres undefined)	-35.1%	.	?	-27.9%	1.2%
COc1cc(C(=O)N(CCCN(C)C)c2nc3c(OC)cccc3s2)cc(OC)c1OC	-11.6%	.	-9.1%[59 µM]	-25.7%	12.3%
COc1ccc(C(=O)N2CCc3ccccc32)cc1	0.5%	6.9%	-5.2%[59 µM]	-11.0%	31.4%
O=C(Cn1c(=O)n(-c2ccccc2)c(=O)c2ccc(C(=O)NCc3ccc4c(c3)OCO4)cc21)Nc1ccc(F)c(Cl)c1	.	.	12.3%[59 µM]	-16.3%	19.6%
COc1ccc(/C=N/N(C)c2cc(=O)n(C)c(=O)[nH]2)cc1OC	79.4µM*	8.3%	39.8µM*	-16.7%	27.9%
O=C(Nc1cccnc1)C(Cc1ccccc1)n1cccc1 (centres undefined)	?	-12.8%	50.1µM*	-17.7%	0.8%
COc1ccc(/C=C2\Cc3ccccc3C2=O)cc1OC	?	-13.1%	-13.7%[2.33 µM]	-11.6%	18.5%
O=[N+]([O-])c1cccc(S(=O)(=O)Nc2ccc(-c3ccc(N4CCOCC4)nn3)cc2)c1	-5.9%	.	44.7µM*	-25.9%	12.6%
Cc1ccc2nc(N(CCCN(C)C)C(=O)c3ccc(Br)s3)sc2c1	-33.0%	-1.3%	?	-17.6%	12.8%
